This is an account of results in PubChem BioAssay AID1259422 (The Scripps Research Institute Molecular Screening Center, 2018).

Each structure is given as a SMILES string. In all, about 640,000 compounds went through this assay and about 9,300 (1.5%) were called active. Rule as the data show it: active = inhibition above about 32%; inactive = the rest. Shown is part of a subset that was picked to be rich in actives.

This assay can be described thus: TEAD-YAP interaction inhibition, primary screen, TEAD-YAP interaction inhibitor project, luminescence, HEK-TIYL cells (AID 1259422).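 Also: 0% = median of test compound wells and 100% = reference inhibitor wells.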 To be noted: TEAD-Gal4/YAP UAS-luciferase luminescence, at 9.12 µM, hits give high values.
A word on the inhibition: it is the drop in the measured response relative to a control, in per cent. Take `c1ccc(-n2ncc3c(Oc4cccc5cccnc45)ncnc32)cc1`: the inhibition is 42.7% (active).

As to `COc1cc(Br)cc(/C=N/NC(=O)c2cc(-c3ccccc3)n[nH]2)c1O`, the inhibition is 15.7% (inactive).

Turning to `COc1ccc(NC(=O)C2C3C=CC4(O3)C2C(=O)N(CCC(C)C)C4C(=O)NC2CCCCC2)cc1` (stereo unspecified), the inhibition is 6.81% (inactive).

`CC12C=CC3(O1)C(C(=O)N(CC1CCCO1)C3C(=O)NC1CCCCC1)C2C(=O)Nc1ccc(Cl)c(Cl)c1` (stereo unspecified): the inhibition was 2.66% (inactive).

On to `COc1cc(C(=O)Nc2cc(-c3nc4ccc(C)cc4o3)ccc2C)ccc1OCc1ccc(Cl)cc1`, for which the inhibition is -64.2% (inactive).

As to `CCc1ccccc1-n1c(SCC(=O)Nc2nc(C)cs2)nnc1-c1cccnc1`, the inhibition was 56.8% (active).

As for `CCCCC(=O)NC(c1ccc(OC)cc1)c1cc([N+](=O)[O-])c2cccnc2c1O` (stereo unspecified), the inhibition is 7.56% (inactive).

`CCNc1nc(NCCc2ccc(OC)cc2)c2ncn(Cc3ccc(C(F)(F)F)cc3)c2n1`: the inhibition was 12.1% (inactive).

As to `CCc1ccc(OCCOCCNCCN)cc1`, the inhibition is 13% (inactive).

Take `COc1ccc(-n2nc3c(c2NC(=O)c2cc([N+](=O)[O-])ccc2Cl)CS(=O)C3)cc1` (stereo unspecified): the inhibition was 41.9% (active).

As to `COc1ccc(CCNc2nc(-c3c(C)noc3C)nc3c2ncn3-c2ccsc2)cc1`, the inhibition is -2.43% (inactive).

In the case of `CS(=O)(=O)c1ccc(NCc2ccco2)cc1`, the inhibition was -0.14% (inactive).

On to `O=C(CNC(=O)c1ccco1)N/N=C/c1ccc(O)c(O)c1`, for which the inhibition is 3.54% (inactive).

Regarding `N#Cc1c(-n2ncnc2-c2ccc3c(c2)OCO3)sc2c1CCCC2`, the inhibition is -2.41% (inactive).

For `O=C1Cc2cc(Nc3cc(Nc4ccccn4)c(C(F)(F)F)cn3)ccc2N1`, the inhibition is 22.7% (inactive).

`CNC(=O)c1ccccc1Nc1cc(NC(=O)Cc2ccc(F)c(F)c2)ncc1C(F)(F)F`: the inhibition was 65.4% (active).

As for `O=C1CCCN1CCCNc1nc(Nc2ccc(-n3ccnc3)cc2)nc2c1ncn2CCN1CCCC1=O`, the inhibition was 4.85% (inactive).

With `COC(=O)c1c(C)[nH]c(C(=O)/C(C#N)=C/c2cccnc2)c1C`, the inhibition is -3.19% (inactive).

With `O=C(CCCN1CCc2ccccc2C(O)(c2ccccc2)C1)c1ccc(F)cc1` (stereo unspecified), the inhibition is -4.26% (inactive).

Regarding `COc1ccc(-n2cc(-c3ccccc3)c3c(NCCc4ccc(S(N)(=O)=O)cc4)ncnc32)cc1`, the inhibition was 9.44% (inactive).

With `Cc1cc(NCc2ccccc2)nc(N2CCN(Cc3ccc4c(c3)OCO4)CC2)n1`, the inhibition was 3.95% (inactive).

With `Cc1ccc2nc(-c3ccncc3)cc(C(=O)Nc3ccc4c(c3)OCCO4)c2c1`, the inhibition is 43.3% (active).

On to `Cn1c(SCC(=O)N2CCCCCC2)nnc1-c1ccncc1`, for which the inhibition is 5.85% (inactive).

As to `Cc1ccc2[nH]c3c(c2c1)CCCC3NCc1ccccc1` (stereo unspecified), the inhibition is 53.6% (active).

For the molecule `O=C(CNC1CCCC1)NCc1ccc2c(c1)OCO2`, the inhibition is -2.55% (inactive).

For the molecule `CC(C)(C)c1ccc(CSc2nc3ccc(NC(=O)c4ccccc4)cc3s2)cc1`, the inhibition was 2.44% (inactive).
